Measured values from PubChem BioAssay AID1159580 (chemical genetic matrix, 2015).
“And” between values parts separate entries of the source, which are not always exact repeats. Equal values may be shown once. Out of some 5,500 compounds screened, about 2,000 (36%) were called active. Another 18% or so got no clear call; they are omitted. No stated cut-off is given here; in the data, active means normalized growth mostly below about 0.91 (no sharp cut-off); inconclusive means no clear call, values can overlap the other calls; inactive means mostly above about 0.92. Some of the results follow.

Test: chemical genetic growth profiling, strain panel (AID 1159580);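 further: tested at 20 µM; growth read once vehicle control cultures reached saturation at 30 °C; 1 = growth at the plate median or of vehicle wells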
Details: S. cerevisiae deletion strains, growth OD

Measured: normalized growth

O=c1cc[nH]c(=S)[nH]1
inactive: locus YAL013W, strain DEP1, stronger effect = lower value 1.03 | locus YAL021C, strain ccr4, stronger effect = lower value 1.03 | locus YAL026C, strain drs2, stronger effect = lower value 0.987 | locus YAL030W, strain snc1, stronger effect = lower value 1 | locus YBL061C, strain skt5, stronger effect = lower value 1 | locus YBR009C, strain hhf1, stronger effect = lower value 0.964 | locus YBR021W, strain FUR4, stronger effect = lower value 1.02 | locus YBR023C, strain chs3, stronger effect = lower value 1.01 | locus YBR171W, strain sec66, stronger effect = lower value 1.01 | locus YBR229C, strain ROT2, stronger effect = lower value 1.01 | locus YBR231C, strain swc5, stronger effect = lower value 1.02 | locus YBR279W, strain paf1, stronger effect = lower value 0.997 | locus YCL011C, strain gbp2, stronger effect = lower value 0.997 | locus YCL016C, strain dcc1, stronger effect = lower value 1 | locus YCL029C, strain bik1, stronger effect = lower value 1.01 | locus YCL061C, strain MRC1, stronger effect = lower value 1.03 | locus YCL069W, strain vba3, stronger effect = lower value 1.01 | locus YCR088W, strain abp1, stronger effect = lower value 1.01 | locus YDL005C, strain med2, stronger effect = lower value 1.04 | locus YDL035C, strain GPR1, stronger effect = lower value 1.02 | locus YDL040C, strain nat1, stronger effect = lower value 1.01 | locus YDL074C, strain BRE1, stronger effect = lower value 1.03 | locus YDL101C, strain DUN1, stronger effect = lower value 1.03 | locus YDL134C, strain PPH21, stronger effect = lower value 1.02 | locus YDL185W, strain tfp1, stronger effect = lower value 1.01 | locus YDL192W, strain arf1, stronger effect = lower value 1.02 | locus YDR001C, strain nth1, stronger effect = lower value 1 | locus YDR069C, strain doa4, stronger effect = lower value 1.04 | locus YDR101C, strain arx1, stronger effect = lower value 1.01 | locus YDR137W, strain rgp1, stronger effect = lower value 1.04 | locus YDR150W, strain NUM1, stronger effect = lower value 1.01 | locus YDR159W, strain sac3, stronger effect = lower value 1.02 | locus YDR162C, strain NBP2, stronger effect = lower value 1.02 | locus YDR195W, strain ref2 1.03 | locus YDR297W, strain sur2, stronger effect = lower value 1.01 | locus YDR318W, strain mcm21, stronger effect = lower value 1.03 | locus YDR334W, strain swr1, stronger effect = lower value 1 | locus YDR335W, strain msn5, stronger effect = lower value 1.01 | locus YDR388W, stronger effect = lower value 1 | locus YDR392W, strain spt3, stronger effect = lower value 0.962 | locus YDR502C, strain sam2, stronger effect = lower value 1.03 | locus YEL003W, strain gim4, stronger effect = lower value 1 | locus YEL037C, strain rad23, stronger effect = lower value 0.991 | locus YEL061C, strain CIN8 (second series), stronger effect = lower value 1 | locus YEL061C, strain CIN8, stronger effect = lower value 1.01 | locus YER015W, strain faa2, stronger effect = lower value 1.01 | locus YER016W, strain bim1, stronger effect = lower value 1.01 | locus YER110C, stronger effect = lower value 1 | locus YER111C, strain swi4, stronger effect = lower value 1.01 | locus YER155C, strain BEM2 (second series), stronger effect = lower value 1.04 | locus YER155C, strain BEM2, stronger effect = lower value 1.01 | locus YER167W, strain BCK2, stronger effect = lower value 1.02 | locus YFR010W, strain ubp6, stronger effect = lower value 0.997 | locus YGL078C, strain dbp3, stronger effect = lower value 1.01 | locus YGL086W, strain mad1, stronger effect = lower value 1 | locus YGL167C, strain pmr1, stronger effect = lower value 1 | locus YGL173C, strain kem1, stronger effect = lower value 1.01 | locus YGL227W, strain vid30, stronger effect = lower value 1.01 | locus YGL240W, strain doc1, stronger effect = lower value 1.07 | locus YGL248W, strain PDE1, stronger effect = lower value 1.01 | locus YGL253W, strain hxk2, stronger effect = lower value 1.03 | locus YGR078C, strain PAC10, stronger effect = lower value 1.03 | locus YGR135W, strain pre9, stronger effect = lower value 1.02 | locus YGR229C, strain SMI1, stronger effect = lower value 1.03 | locus YGR252W, strain gcn5, stronger effect = lower value 1.09 | locus YHR013C, strain ard1, stronger effect = lower value 1.04 | locus YHR027C, strain rpn1, stronger effect = lower value 1 | locus YHR030C, strain SLT2, stronger effect = lower value 1.02 and 0.995 | locus YHR079C, strain IRE1 (second series), stronger effect = lower value 0.999 | locus YHR079C, strain IRE1, stronger effect = lower value 1.01 | locus YHR094C, strain hxt1, stronger effect = lower value 0.983 | locus YHR129C, strain ARP1, stronger effect = lower value 1.01 | locus YHR142W, strain chs7, stronger effect = lower value 0.987 | locus YHR200W, strain rpn10, stronger effect = lower value 1.02 | locus YIL066C, strain RNR3, stronger effect = lower value 1.03 | locus YIL073C, strain SPO22, stronger effect = lower value 1.03 | locus YIL125W, strain kgd1, stronger effect = lower value 1.01 | locus YIR030C, strain dcg1, stronger effect = lower value 1.01 | locus YJL092W, strain hpr5, stronger effect = lower value 1 | locus YJL095W, strain BCK1 (second series), stronger effect = lower value 1.01 | locus YJL095W, strain BCK1, stronger effect = lower value 1.04 and 1.01 | locus YJL115W, strain asf1, stronger effect = lower value 1.01 | locus YJL129C, strain trk1, stronger effect = lower value 1.01 | locus YJL134W, strain LCB3, stronger effect = lower value 1.01 | locus YJL154C, strain vps35, stronger effect = lower value 1.01 | locus YJL164C, strain tpk1, stronger effect = lower value 0.983 | locus YJL166W, strain qcr8, stronger effect = lower value 1.03 | locus YJL168C, strain set2, stronger effect = lower value 0.997 | locus YJL187C, strain SWE1 (second series), stronger effect = lower value 1.04 | locus YJL187C, strain SWE1, stronger effect = lower value 1.01 | locus YJR043C, strain POL32, stronger effect = lower value 1.02 | locus YJR066W, strain TOR1, stronger effect = lower value 0.917
